Screens (PubChem)
PostGolgi ctrl: inhibits growth of the yeast control strain | AID 738 | inhibition, % at 10 µM | efflux-deficient yeast background strain, growth absorbance A615, 16 h | hit rate 5% among 98,000
PostGolgi yeast: growth inhibition of a yeast mutant, post-Golgi transport screen; hit rate 0.9% among 98,000; inhibition, % at 10 µM; post-Golgi transport phenotypic cell assay;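 further: yeast cells grown in 1536-well plates; yeast grown about 18 h at 30C before absorbance read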
CYP2C19 activ: cytochrome P450 2C19 (human) activation | recombinant CYP2C19, luciferin-H EGE luminescence; active compounds read high; 0 = fully inhibited enzyme, 1 = untreated enzyme | 96,000 tested, under 10 active | activation factor at 5 µM | P33261 | AID 1025;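 active means activation factor of at least 2 at 5 µM in the primary screen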;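 further: 0 = wells with 2.5 mM tranylcypromine and 1 = vehicle-only wells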
Target sequence (P33261 whole entry, looked up): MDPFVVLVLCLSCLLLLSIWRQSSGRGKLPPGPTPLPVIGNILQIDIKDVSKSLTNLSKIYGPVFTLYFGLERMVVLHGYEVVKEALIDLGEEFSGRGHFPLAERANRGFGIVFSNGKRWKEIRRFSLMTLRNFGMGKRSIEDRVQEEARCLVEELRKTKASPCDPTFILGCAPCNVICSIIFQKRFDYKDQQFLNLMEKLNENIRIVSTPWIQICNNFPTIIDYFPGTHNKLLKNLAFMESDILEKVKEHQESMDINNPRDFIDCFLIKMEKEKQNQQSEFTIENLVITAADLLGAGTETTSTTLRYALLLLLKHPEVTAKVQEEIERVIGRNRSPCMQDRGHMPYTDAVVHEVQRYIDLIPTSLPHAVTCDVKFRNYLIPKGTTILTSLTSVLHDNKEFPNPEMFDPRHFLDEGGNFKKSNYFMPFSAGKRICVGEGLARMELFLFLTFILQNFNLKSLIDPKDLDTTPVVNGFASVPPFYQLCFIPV
CYP2C19 inhib: inhibitors of human CYP2C19. CYP2C19 Supersomes, luciferin-H EGE luminescence, 30 min. inhibition, % at 5 µM. hit rate 21% among 96,000. AID 778;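 active means CYP2C19 inhibition above a set limit at 5 µM in the primary screen, cut at about 50% in these data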;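 further: plate controls were negative control wells for no effect and 2.5 mM tranylcypromine positive control for full effect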
CYP2C9 activ: increases human cytochrome P450 2C9 activity. hit rate 1.4% among 96,000. AID 1024. recombinant CYP2C9, luciferin-H conversion, luminescence; active compounds read high; factor 1 = untreated enzyme, 0 = blocked. activation factor at 5 µM;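 active means activation factor of 2 or more for CYP2C9 at a 5 µM dose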;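 further: 0 = sulfaphenazole-blocked wells and 1 = vehicle-only wells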
CYP2C9 inhib: human CYP2C9 inhibition; AID 777; CYP2C9 Supersomes, luciferin-H conversion, luminescence; inhibition, % at 5 µM; hit rate 20% among 96,000; P11712;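 active means blocking of liver enzyme CYP2C9 beyond about 50% at 5 µM, limit read from the data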
* hit, by the source's call; . = no result given. This is a sample that favours compounds with a hit; in the whole collection about 32% have one here. Unless noted, no stated cut-off is given here; in the data, active means inhibition above about 30%; inactive means the rest.

SMILES | PostGolgi ctrl | PostGolgi yeast | CYP2C19 activ | CYP2C19 inhib | CYP2C9 activ | CYP2C9 inhib
COC(=O)c1scc(C)c1N/N=C(\C)c1cc(F)c(Cl)cc1F | 3 | -6 | 1.2 | -17 | 1.1 | -10
CCN(CC)Cc1c(CC(C)C)oc(C)c1C(=O)O | 1 | -3 | 1.1 | -9 | 1.2 | -16
CCCN1C=CC(=C2C(=O)c3ccccc3C2=O)C=C1 | -3 | -17 | 0.2 | 76* | 0.4 | 58*
COc1ccc(/C=C2\N=C3CCCCCN3C2=O)cc1OC | 8 | 4 | 1 | -1 | 0.9 | 7
O=C(NC1CCCC1)C(c1ccsc1)N(Cc1ccco1)C(=O)Cc1cccs1 (configuration not stated) | 21 | -7 | 0.7 | 28 | 0.9 | 9
Cc1onc(-c2ccccc2Cl)c1C(=O)N(C)C1CCCCC1 | 4 | -8 | 0.6 | 43 | 0.8 | 21
COc1ccc2[nH]c3c(N4CC(C)OC(C)C4)ncnc3c2c1 (configuration not stated) | 5 | -3 | 0.5 | 54* | 0.3 | 69*
CCC(=O)Nc1nc2c(OC)ccc(OC)c2s1 | 4 | -5 | 1.1 | -7 | 1 | 2
COc1cccc(N2CCN(c3c4c(nc5ncnn35)CCC4)CC2)c1 | 0 | 4 | 0.7 | 25 | 0.9 | 12
CCn1c(COc2ccccc2C)nnc1SCC(=O)CC(=O)Nc1ccccc1OC | -3 | -4 | 0.6 | 43 | 2.5* | -155
COc1ccc(CCNC(=O)COC(=O)c2ccc(Br)o2)cc1OC | -1 | 3 | 0.3 | 71* | 0.2 | 80*
Nc1nc(SCc2nc(-c3ccccc3)no2)[nH]c(=O)c1-c1ccccc1 | -7 | 3 | 0.3 | 73* | 0.2 | 82*
O=C(CSCC(=O)NCc1ccco1)NCc1ccco1 | 8 | 1 | 1 | 4 | 1 | 2
Cn1c(=N)n(CC(=O)C(C)(C)C)c2ccccc21 | 17 | 0 | 1 | 2 | 1 | -3
OCCCCNCc1ccc(OCc2ccc(Cl)cc2Cl)cc1 | 27 | 51* | 1 | 0 | 1.2 | -17
CCn1c(SCC(=O)N2CCN(c3ccc(F)cc3)CC2)nc2ccccc2c1=O | 37* | 2 | 0.4 | 63* | 0.4 | 59*
COc1ccc(S(=O)(=O)N2CCN(C(=O)c3ccco3)CC2)cc1OC | 24 | -14 | 0.6 | 45 | 1.1 | -6
CC(C)C[C@H](NC(=O)OC(C)(C)C)C(=O)N/N=C/c1ccc2nccnc2c1 | -1 | 5 | 1.1 | -12 | 0.8 | 21
COc1ccccc1C1CC(c2ccc(Cl)cc2)Nc2ncnn21 (configuration not stated) | 3 | 4 | 0 | 98* | 0.3 | 70*
Cc1ccc(C(=O)CSC2=C(C#N)C(c3ccco3)CC(=O)N2)c(C)c1 (configuration not stated) | 15 | 8 | 0.5 | 49 | 0 | 98*
Cc1oc(C(=O)O)cc1COc1cccc2cccnc12 | -1 | 8 | 1 | 0 | 1.2 | -16
Cc1oc2c(c(=O)c1C)C(=O)CC(c1ccccc1)C2 (configuration not stated) | 6 | 1 | 0.8 | 22 | 1.2 | -15
COc1ccc(Cl)cc1NC(=O)c1cnc2sccn2c1=O | 6 | -2 | 1 | 2 | 2.1* | -112
c1ccc(-c2nc(NCc3cccnc3)c3ccccc3n2)cc1 | 9 | 9 | 0.7 | 28 | 0.4 | 65*
CC1(C)CC(=O)c2cc(OCC(=O)NCCN3CCOCC3)ccc2O1 | 25 | 7 | 0.9 | 13 | 0.9 | 7
SMILES | PostGolgi ctrl | PostGolgi yeast | CYP2C19 activ | CYP2C19 inhib | CYP2C9 activ | CYP2C9 inhib
CCOc1ccc2nc(COC(=O)c3ccco3)c(C(C)=O)[n+]([O-])c2c1 | 7 | 12 | 0.8 | 16 | 1 | 4
O=C(Nc1ccc2c(c1)OCO2)c1ccc(COc2ccc3c(c2)CCC3)o1 | 16 | -9 | 0.6 | 38 | 0.6 | 40
O=C(NC1(C(F)(F)F)N=C(c2ccccc2)NC1=O)c1ccc(Cl)cc1Cl (configuration not stated) | 12 | -2 | 0.8 | 23 | 0.8 | 16
CCn1c(=O)cc(C(=O)OC)sc1=Nc1ccc(F)c(F)c1 | 12 | 4 | 0 | 98* | 0.3 | 75*
COc1ccc(OC)c(NC(=O)Cc2coc3ccc(C)cc23)c1 | 12 | -2 | 0.5 | 53* | 0.6 | 44
CCN(c1ccc(OC)cc1)S(=O)(=O)c1ccc2c(c1)CCN2C(=O)CCC(=O)O | 15 | -6 | 0.8 | 18 | 0.3 | 70*
CC(C)C(NC(=O)C1CCC(C(C)(C)C)CC1)C(=O)NCc1cccnc1 (configuration not stated) | -2 | 1 | 0.5 | 52* | 0.5 | 51*
Cc1ccc2nc(-c3ccc(NC(=O)C4CCCO4)cc3)[nH]c2c1 (configuration not stated) | 11 | -6 | 0.4 | 62* | 0.5 | 54*
CCOC(=O)c1ccc(S(=O)(=O)NC2CCCCCCC2)n1C | 11 | 8 | 0.5 | 53* | 0.1 | 85*
CN1CCN(C(c2cccc(C(F)(F)F)c2)c2nnnn2Cc2ccccc2)CC1 (configuration not stated) | -2 | 21 | 0.5 | 52* | 0.6 | 43
CCC1(CC)NC(=O)N(CC(=O)Nc2sc3c(c2C(N)=O)CCC3)C1=O | 3 | 2 | 0.6 | 39 | 0.3 | 74*
O=C(NCc1ccco1)C(c1ccc(F)cc1)N(CC1CCCO1)C(=O)Cn1nnc2ccccc21 (configuration not stated) | -10 | -7 | 0.7 | 33 | 0.7 | 28
CCOC(=O)c1nc(S(C)(=O)=O)ncc1Cl | 13 | 0 | 1 | 5 | 1 | 1
COc1cc2c(cc1NC(=O)Cn1cnc3c1c(=O)n(C)c(=O)n3C)oc1ccccc12 | -3 | -7 | 1 | 0 | 1.1 | -7
CCc1ccccc1NC(=O)CN1CCC(NC(=O)COC)CC1 | 6 | 15 | 0.9 | 8 | 0.9 | 14
Cc1cc(C)cc(NC(=O)C2(c3ccccc3)CC2(Cl)Cl)c1 (configuration not stated) | 28 | 11 | 0.7 | 28 | 0.6 | 43
O=C(CSc1nnc(-c2ccccc2)n1C1CCCCC1)Nc1ccc(S(=O)(=O)Nc2ccccn2)cc1 | -1 | -21 | 0.6 | 35 | 0.9 | 10
NS(=O)(=O)c1ccc(CCNC(=O)[C@@H]2CCCN2S(=O)(=O)c2ccccc2F)cc1 | 20 | -18 | 1 | -2 | 0.4 | 61*
Cc1cccc(C)c1Nc1nc2ccccc2o1 | 5 | -4 | 0.6 | 39 | 0.4 | 64*
CCSc1nc(-c2ccco2)ccc1C#N | 26 | 2 | 1 | -1 | 0.7 | 27
CC(NC(=O)NC(N)=O)(C(F)(F)F)C(F)(F)F | 12 | 1 | 1 | 2 | 1.1 | -13
Cc1nonc1NCn1nnc2ccccc21 | 2 | 5 | 0.9 | 13 | 0.5 | 48
COC(=O)/C(=C\Nc1ccc(Cl)c2ccccc12)c1ncc(C(F)(F)F)cc1Cl | -11 | 7 | 0.7 | 33 | 0.2 | 76*
CC(CCc1ccccc1)NC(=O)/C=C/c1ccccc1 (configuration not stated) | 40* | 6 | 0.5 | 52* | 0.5 | 46
